Our source for the outcome values is PubChem BioAssay AID720624 (Broad Institute, 2013).

The assay is described as follows: cytotoxicity in SNB-75 CNS cells – cell-based, CellTiter-Glo ATP luminescence, several timepoints, dry powder, mechanism study for HRAS target identification, late-stage follow-up (AID 720624). Conditions: SNB-75 viability, 8-48 h; series mostly up to 35 µM.

Potency and affinity values are given separately. Results filed as inconclusive are left out. A call without a number means that no potency is given here. Active and inactive are the calls of the source.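 How the source made its calls: active means viability loss with half-maximal concentration at most twice the top valid dose, at 8, 24 and 48 hours; inconclusive means timepoint results disagree; inactive means inactive at all three timepoints.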

In the case of `Cc1onc(C(=O)N2CCN(C(c3ccncc3)c3ccncc3)CC2)c1[N+](=O)[O-]`, the outcome was inactive.
